From PubChem BioAssay AID1259422 (The Scripps Research Institute Molecular Screening Center, 2018)
Hit rate of the full screen: of about 640,000 compounds, about 9,300 (1.5%) were called active. Only a selection was taken, and actives are over-represented in it overall. Unmarked numbers belong to inactive results. No stated cut-off is given here; in the data, active means inhibition above about 32%; inactive means the rest.

Experiment: TEAD-YAP interaction inhibition, primary screen, TEAD-YAP interaction inhibitor project, luminescence, HEK-TIYL cells (AID 1259422);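 further: 0% = median of test compound wells and 100% = reference inhibitor wells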
Conditions: TEAD-Gal4/YAP UAS-luciferase luminescence, at 9.12 µM, active compounds read high
In the case of `CCOc1cc(/C=C2\SC(=S)NC2=O)cc(Br)c1OC`, the inhibition is reported as -5.88%.
With `COc1cccc(OCC(=O)N2CCC3(CC2)OCc2ccccc2O3)c1` the inhibition was -8.9%.
In the case of `COc1cccc(/C=N/Nc2ncc(C(F)(F)F)cc2Cl)c1O`, the inhibition is reported as 49.5% (active).
Compound `Fc1cccc(Cn2nnc(-c3ccc4c(c3)OCO4)n2)c1` has an inhibition of -36.6%.
Compound `CCOC(=CNc1ccc2nsnc2c1)OCC` has an inhibition of -2.05%.
In the case of `COc1ccc(-n2nc3c(c2NC(=O)c2cc([N+](=O)[O-])ccc2Cl)CS(=O)C3)cc1` (configuration not stated), the inhibition is reported as 41.9% (active).
Work on `CCSCCOC(=O)C1=C(C)NC2=C(C(=O)CC(c3cccs3)C2)C1c1ccsc1` (configuration not stated) yielded an inhibition of 1.93%.
In the case of `Cc1ccc(OCc2nc3ccccc3n2CC(=O)Nc2cc(C)on2)cc1`, the inhibition is reported as -69.6%.
In the case of `CCC(/C=C1\Sc2ccc(-c3ccccc3)cc2N1CC)=C\c1sc2ccc3ccccc3c2[n+]1CC`, the inhibition is reported as 21.8%.
For `Fc1cnc(Nc2ccc(N3CCNCC3)cc2)cc1-n1cnc(Nc2ccccc2)n1`, the inhibition was 64.6% (active).
Work on `CCN(C(=O)C1CCC1)c1nnc(-c2ccc(OC)cc2)s1` yielded an inhibition of -89.3%.
With `C#Cc1cccc(NC(=O)c2ccc(-c3ccccc3)cc2)c1` the inhibition was -53.1%.
Work on `CCOc1ccc(/C=C(\C#N)c2nc3ccccc3c(=O)[nH]2)cc1OC` yielded an inhibition of -0.7%.
For `COc1ccccc1-n1nnnc1S(=O)(=O)Cc1ccc(Cl)cc1`, the inhibition was 48.7% (active).
In the case of `O=C(CN1C(=O)/C(=C/c2ccccc2)Sc2ccccc21)N1CCCC1`, the inhibition is reported as -1.18%.
Compound `O=C1CCCN1CCCNc1cc(N2CCN(c3ccccn3)CC2)ncn1` has an inhibition of 6.77%.
With `CNC(=O)c1ccccc1Nc1cc(Nc2ccc(N3CCOCC3)cc2OC)ncc1F` the inhibition was 6.22%.
Work on `O=c1c(-c2ccccc2)[n+]([O-])c2ccccc2n1OCc1ccccc1Cl` yielded an inhibition of -9.42%.
Compound `O=C(Cn1cnc2ccc(Br)cc2c1=O)OC1CCCCC1` has an inhibition of -11.3%.
`CC(=O)Nc1ccc(Nc2nc(Nc3ccncn3)nc3c2ncn3-c2ccsc2)cc1` showed an inhibition of 6.4%.
For `O=C(Cc1c(F)cccc1Cl)Nc1ccc(Cl)cn1`, the inhibition was -7.57%.
`c1ccc(-c2nc(-c3ccncc3)[nH]c2-c2ccccc2)cc1` showed an inhibition of 6.95%.
In the case of `O=C(N/N=C/c1cc(Br)ccc1O)c1cc(-c2cccs2)[nH]n1`, the inhibition is reported as 65.8% (active).
Work on `FC(F)(F)c1ccc(Cn2cnc3c(NCc4cccc(C(F)(F)F)c4)nc(Nc4ccc(N5CCOCC5)cc4)nc32)cc1` yielded an inhibition of 2.31%.
In the case of `Cc1cc(NCCCn2ccnc2)n2nc(C)c(-c3cccs3)c2n1`, the inhibition is reported as -74.5%.
Compound `COc1ccc(Cl)cc1Nc1ncnc2c1c(-c1ccccc1)cn2-c1ccc(C)cc1` has an inhibition of -0.75%.
Compound `Cc1cc(C)n2cc(CN3CCc4ccccc4C3)nc2n1` has an inhibition of -0.09%.
Work on `COc1ccc(S(=O)(=O)NCCCNS(=O)(=O)c2ccc(OC)cc2)cc1` yielded an inhibition of 5.92%.
With `CCc1cc2c(=O)c(-c3ccc4c(c3)OCCCO4)coc2cc1OC` the inhibition was -34.2%.
Work on `Cc1cc2nnn(C[C@@H](C)NC(=O)Cc3ccccc3)c2cc1C` yielded an inhibition of -20.1%.
`Cc1cccc(N2C(=O)NC(=O)/C(=C\c3ccc(I)o3)C2=O)c1C` showed an inhibition of -0.13%.
For `CCS(=O)(=O)N1CCN(c2cccc(Cl)c2)CC1`, the inhibition was 4.72%.
Work on `CCN(CC)C(=O)c1cc(-c2ccc(O)cc2)on1` yielded an inhibition of -1.47%.
With `CCN(CC)c1ccc2cc(-c3nc4ccc(Cl)cc4[nH]3)c(=O)oc2c1` the inhibition was 25.2%.
Work on `COC(=O)c1cc(C(=O)N2CC(C)CC(C)C2)cc([N+](=O)[O-])c1` (configuration not stated) yielded an inhibition of 1.59%.
With `NC1=NC(=Nc2ccc(N3CCCCC3)cc2)c2ccccc21` the inhibition was 60.5% (active).
With `COC(=O)c1sc(NC(=O)C2CCCCC2)c(C#N)c1C` the inhibition was 1.29%.
For `NC(=O)c1sc2nc(C34CC5CC(CC(C5)C3)C4)ccc2c1N`, the inhibition was -1.93%.
For `Cc1nc(NC(=O)c2ccc3c(c2)CCCC3)sc1C`, the inhibition was 53.4% (active).
In the case of `CC(=O)Oc1ccc2occ(C(=O)c3cc4ccccc4o3)c2c1`, the inhibition is reported as 53.6% (active).
Work on `CCOC(=O)c1c(C)[nH]c(C(=O)OCC(=O)Nc2ccccc2C(C)(C)C)c1C` yielded an inhibition of 7.06%.
`COC(=O)c1ccccc1NC(=O)C(=O)Nc1ccccc1C(=O)OC` showed an inhibition of -3.84%.
With `O=C1c2ccccc2OCCN1Cc1ccc(F)cc1` the inhibition was -3.96%.
For `CCOc1ccc(CN2CCN(Cc3cc(OC)ccc3O)CC2)cc1`, the inhibition was 3.2%.
With `O=C(Cc1ccc(Cl)c(Cl)c1)N1CCC(O)(c2ccccn2)CC1` the inhibition was 0.43%.
In the case of `Cc1cc(C(=O)COC(=O)C2CC2)c(C)n1-c1ccc(F)cc1`, the inhibition is reported as 39% (active).
`Cc1cc(C)nc(NS(=O)(=O)c2ccc(NC(=O)/C=C/c3ccc(F)cc3)cc2)n1` gave an inhibition of -8.5%.
For `O=C1C=C(Nc2ccc(O)cc2)c2ccccc2C1=O`, the inhibition was 93.2% (active).
`COc1ccc(-n2nc3cc(C)c(NC(=O)c4ccccc4I)cc3n2)cc1` gave an inhibition of -23.3%.
Compound `CCOc1ccc(-c2n[nH]c3c2C(c2ccccc2OC)NC3=O)cc1` (configuration not stated) has an inhibition of 18.1%.
Work on `COc1ccccc1Nc1nc(-c2ccc(Cl)cc2)cs1` yielded an inhibition of -12%.
Work on `CCOC(=O)C1=CN(Cc2ccc(F)cc2)C=C(C(=O)OCC)C1c1cccc(OCc2ccccc2)c1` yielded an inhibition of 10.8%.
In the case of `Cc1c(Cl)cccc1NC(=O)c1sc2nc3c(cc2c1N)C(=O)CCC3`, the inhibition is reported as 41.4% (active).
`Cc1ccc(S(=O)(=O)N2CCCC2C(=O)NCCO)cc1` (configuration not stated) showed an inhibition of -1.16%.
In the case of `Cc1nc2c(c(=O)[nH]1)CN(Cc1cccn1C)CC2`, the inhibition is reported as -16.9%.
Work on `CC(=O)N1CCC(N(C(=O)CSCCNC(=O)c2ccccc2Cl)C2CC2)CC1` yielded an inhibition of 2.5%.
With `COc1ccc(CNc2c(-c3ccccc3O)nc3cnccn23)cc1` the inhibition was 67.4% (active).
Work on `Cc1ccc(N2CC(O)=C(c3nc4ccccc4n3C)C2=N)cc1C` yielded an inhibition of -5.77%.
In the case of `COc1c(C)cccc1C1=N/C(=C\c2cccc([N+](=O)[O-])c2)C(=O)O1`, the inhibition is reported as 9.8%.
Work on `O=C(/C=C/c1ccccn1)c1ccc2c(c1)OCO2` yielded an inhibition of -21.2%.
`Nc1nc(SC(c2ccccc2)c2ccccc2)nc2sc3c(c12)CCCC3` showed an inhibition of 5.46%.
With `COc1ccc(C2C3=C(CC(C)(C)CC3=O)N(CCc3ccccc3)C3=C2C(=O)CC(C)(C)C3)cc1` the inhibition was 4.3%.
With `O=C(NCCc1ccsc1)c1ccccc1Cl` the inhibition was 46.4% (active).
With `CC(Oc1ccc(Cl)cc1Cl)C(=O)Nc1ccc(C(=O)O)cc1` (configuration not stated) the inhibition was 11.5%.
With `Oc1ccc(-c2nc(-c3ccccc3Cl)no2)cc1` the inhibition was 64.7% (active).
For `CN1CCN(c2ncn(-c3ccc(Nc4nccc(-c5ccc(NS(C)(=O)=O)cc5)n4)cc3)n2)CC1`, the inhibition was -0.18%.
For `Cc1ccccc1-n1c(C)cc(/C=C2\NC(=O)NC2=O)c1C`, the inhibition was 57.4% (active).
With `CCn1c(COc2ccccc2)nnc1Sc1ccc([N+](=O)[O-])cc1C=O` the inhibition was 59.5% (active).
For `Cc1ccccc1CCNCc1ccc(C(=O)O)s1`, the inhibition was -4.88%.
With `N#CC1=C(N)Oc2ccc3ncccc3c2C1c1ccccc1F` (configuration not stated) the inhibition was 50.8% (active).
Compound `COc1cccc(-c2cnc3c(Nc4ccc(C(N)=O)cc4)nccn23)c1` has an inhibition of -21.2%.
In the case of `COc1ccc2nc(NC(=O)CSc3nnnn3-c3ccccc3)sc2c1`, the inhibition is reported as 8.33%.
With `OCC1CCCN1c1nc(NC2CC2)c2ncn(-c3ccccc3)c2n1` (configuration not stated) the inhibition was -46.6%.
Compound `CC1(C)CC(=O)c2cc3c(N)c(C(=O)Nc4ccccc4Cl)sc3nc2C1` has an inhibition of -21.4%.
Compound `CCN=C1SC(CC(=O)Nc2ccccc2SC)C(=O)N1CC` (configuration not stated) has an inhibition of -3.27%.
In the case of `O=C(CCl)Nc1c(C(=O)C2CC2)oc2ccccc12`, the inhibition is reported as -1.47%.
`COc1cccc(Nc2nc(-c3cc4cccc(OC)c4oc3=O)cs2)c1` gave an inhibition of -12.4%.
For `CC(=O)c1cc(Cl)cc(Cl)c1O`, the inhibition was -4.24%.
`CN(C)c1cc(-c2nnc(SCc3ccccn3)n2C)nc(N(C)C)n1` showed an inhibition of 1.09%.
`COc1cc(NS(=O)(=O)c2c(C)ccc3nsnc23)c2ncccc2c1` gave an inhibition of -0.3%.
For `O=C(N/N=C/c1ccc(Cl)cc1)c1ccccc1F`, the inhibition was -4.81%.
With `O=C(CNc1cccc(Br)c1)Nc1ccccc1C(=O)Nc1ccccc1` the inhibition was 2.84%.
Work on `COc1cccc(-c2nc3ccccc3c(=O)n2NC(=O)c2cccc(C)c2)c1` yielded an inhibition of 5.37%.
For `CCC(C)n1c(N(C)Cc2ccccc2)nc2c1c(=O)[nH]c(=O)n2C` (configuration not stated), the inhibition was 49.9% (active).
For `CC(=O)N(Cc1cccnc1)Cc1cc2cc(C)c(C)cc2nc1Cl`, the inhibition was 6.62%.
`O=C(Nc1cccc2ncccc12)c1sc2ccccc2c1Cl` gave an inhibition of -3.37%.
Work on `CC(=O)c1cccc(N2CC(O)=C(c3nc4ccccc4[nH]3)C2=N)c1` yielded an inhibition of -5.18%.
In the case of `CCCn1c(-c2ccc(S(=O)(=O)N(C)C)cc2)csc1=Nc1ccccc1`, the inhibition is reported as 35.3% (active).
With `CCOC(=O)c1cnc2c(Cl)c(Cl)ccc2c1NCCOC(=O)c1cccnc1` the inhibition was 0.48%.
`Cc1nnc(NS(=O)(=O)c2ccc([N+](=O)[O-])cc2)s1` showed an inhibition of -10.9%.
In the case of `CCN(CC)CCCN(Cc1ccco1)C(=S)Nc1cc(C)c(Cl)cc1OC`, the inhibition is reported as 3.59%.
`COc1ccc(-c2cnnc(N(C)CCC3CCOCC3)n2)cc1` showed an inhibition of -22.1%.
Compound `NC(=S)N/N=C/c1c(Sc2ccccn2)nc2ccccn2c1=O` has an inhibition of -6.3%.
Work on `Cc1ccc(Nc2nc(-c3ccccc3Cl)nc3ccccc23)cc1Cl` yielded an inhibition of 9.51%.
`COc1ccc(N2CCN(C(=O)COc3ccccc3OC)CC2)cc1` showed an inhibition of 1.61%.
In the case of `CCOc1ccc(Br)cc1S(=O)(=O)Nc1ccccc1C(=O)O`, the inhibition is reported as 3.25%.
`CCOC(=O)C1=C(C)NC(C)=C(C(=O)OCC)C1c1ccc(C2C(C(=O)OCC)=C(C)NC(C)=C2C(=O)OCC)cc1` gave an inhibition of 8.31%.
